Results published in PubChem BioAssay (NCI).
Compounds without any hit were thinned out: in the full panel of roughly 83,000, 20% have a hit.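 Each cell line was grown in a 96-well plate and treated with one concentration of compound for 48 hours. Values below 10 were considered active.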 Unmarked numbers belong to inactive results. Calls of active or inactive are those of the source.

Experiments:
Assay in all cases: NCI-60 one-dose screen, 48 h (100 = growth as untreated, 0 = no growth, -100 = all killed)
Conditions in all cases: 10 µM unless noted
[1] = test system: NCI-H23 lung
[2] = test system: NCI-H226 lung
[3] = test system: NCI-H322M lung
[4] = test system: HOP-62 NSCLC
[5] = test system: NCI-H460 lung
[6] = test system: HOP-92 NSCLC
[7] = test system: NCI-H522 lung
[8] = test system: A549/ATCC NSCLC
[9] = test system: 786-0 renal
[10] = test system: COLO 205 colon

SMILES | growth [1] | growth [2] | growth [3] | growth [4] | growth [5] | growth [6] | growth [7] | growth [8] | growth [9] | growth [10]
Fc1[nH]nc2ccc([C@@H]3Nc4ccc5[nH]ncc5c4[C@H]4C5CCC(C5)[C@@H]34)cc12 (stereo not given in full) | 45.2% | 47.5% | 47.7% | 37.6% | 11.5% | 67.3% | 10.3% | 28% | 51.9% | 9.22% (active)
CSC(=S)N/N=C(\C)c1ccccn1 | 33.6% | 5.78% (active) | 8.08% (active) | 21.6% | -18.1% (active) | 31.3% | -3.86% (active) | 10.3% | 16.9% | 24%
Cc1cc(O)c(C2=NN(c3ccc(S(N)(=O)=O)cc3)C(c3ccc(Cl)cc3)C2)c(C)c1Cl (stereo not given) | 78.8% | 106% | 75.3% | 84.3% | 3.35% (active) | 21.3% | 57.7% | 33.2% | 43.3% | 30.8%
CC(C)[C@H](CN)NC[C@H](C)NS(=O)(=O)c1ccc(C(C)(C)C)cc1 | 97% | 74.2% | 101% | 94.6% | 100% | 71.9% | 96.2% | 98.7% | 90.3% | 105%
COc1ccc(C2CC(c3ccc(Nc4ccnc5cc(Cl)ccc45)cc3)=NN2c2ccccc2)cc1 (stereo not given) | 97.7% | 102% | 100% | 106% | 85.6% | 68.5% | 90.6% | 85.8% | 100% | 86.5%
CCCCOc1ncnc2nc[nH]c12 | 100% | 94.2% | 101% | 96.1% | 113% | 101% | 100% | 99.3% | 97.1% | 110%
NS(=O)(=O)c1ccc(N2N=C(c3cccs3)CC2c2ccccc2O)cc1 (stereo not given) | 28.1% | 19.2% | 25.4% | 24.4% | -0.156% (active) | -8.37% (active) | -23.9% (active) | 7.33% (active) | 10.8% | -73.7% (active)
Cc1cc(NC(=O)C2c3ccccc3C(=O)N(CC(C)C)C2c2cccs2)no1 (stereo not given) | 47.6% | 103% | 107% | 43.8% | 69.1% | -0.868% (active) | -66.5% (active) | 35.3% | -32.6% (active) | -83.9% (active)
Nc1c(C(=O)c2ccc(Br)cc2)sc2nc3c(cc12)CCCC3 | 97.4% | 92.2% | 101% | 98.6% | 103% | 89.2% | 43.1% | 96.8% | 98.2% | 104%
CC(=O)c1ccc(Nc2nc(Cl)nc(Oc3c(Cl)cccc3Cl)n2)cc1 | 92.3% | 74.9% | 104% | 101% | 79.9% | 81.2% | 64.4% | 83.8% | 100% | 99.7%
O=C(CN1CCN(c2ccccc2)CC1)N1CCN(c2nnc(-c3ccc(Cl)cc3)c(-c3ccc(Cl)cc3)n2)CC1 | 82.3% | 68% | 89.9% | 66% | 47.9% | 71.3% | 59.7% | 54.8% | 40.1% | 51%
O=C1CC2(O)CSc3nc(=O)cc(n32)N1 (stereo not given) | 107% | 98.6% | 93.2% | 112% | 104% | 105% | 102% | 96.5% | 99.6% | 103%
c1ccc(C(CC2=NCCCN2)c2ccccc2)cc1 | 99.6% | 98% | 99.7% | 94.1% | 102% | 82.6% | 90.9% | 91.7% | 107% | 102%
CCOC(=O)c1c(NC(=O)c2ccccc2)sc2c(O)c(CN(CC)CC)ccc12 | 2.37% (active) | -21.7% (active) | 50.6% | -17.2% (active) | 4.01% (active) | 46.3% | -45.3% (active) | 11.4% | 18.5% | -74.7% (active)
CC1(C)C(N(O)C(=O)Nc2ccc(Cl)cc2)N(c2ccc(Cl)cc2)C(=O)N1CC(=O)N/N=C/C=C/c1ccc([N+](=O)[O-])o1 (stereo not given) | 3.01% (active) | 25.8% | 49% | 36.8% | -13.1% (active) | -30.9% (active) | -88.5% (active) | 6.98% (active) | -48.9% (active) | -81.3% (active)
CCN1CCN(Cc2ccc(NC(=O)c3nc4ccc5[nH]ncc5c4c4c3CCCC4)cc2C(F)(F)F)CC1 | 74.6% | 60.3% | 2.39% (active) | -29.8% (active) | -73.4% (active) | 44.9% | -76.9% (active) | 6.07% (active) | -88.6% (active) | -76.7% (active)
CC(=O)Nc1ccc(Cl)cc1Cl | 111% | 95.5% | 114% | 110% | 114% | 107% | 89.4% | 95.3% | 106% | 130%
Cc1cccc(C(=O)O)n1 | 123% | 93.9% | 108% | 106% | 105% | 6.89% (active) | 90.8% | 102% | 112% | 114%
CCCCCCCCNC(C)C(O)c1ccc(SC(C)C)cc1 (stereo not given) | 74.2% | 96% | 87.9% | 85% | -37.7% (active) | -28.1% (active) | 12.1% | 98.8% | -14.9% (active) | 4.17% (active)
COc1cccc2nc(Nc3cccc(NC(=O)c4ccc(N5CCN(C)CC5)c(C(F)(F)F)c4)c3)ccc12 | 62.6% | 43.2% | 42.6% | 18.2% | -9.94% (active) | 13% | -14.2% (active) | 25.3% | -57.8% (active) | -59.2% (active)
C#CCNC(=S)N/N=C(\C)c1ccccn1 | 20.1% | 5% (active) | -4.06% (active) | 26.5% | 4% (active) | 52.4% | 43.9% | 23.9% | 4.03% (active) | 19.6%
CCCCn1c(C)nc2cc(Nc3nc(Cl)nc4nc[nH]c34)ccc21 | 77.9% | 75% | 76.8% | 66% | 84.7% | -1.07% (active) | 78.9% | 85% | 76.4% | 89.7%
O=c1[nH]cnc2nc[nH]c12 | 113% | 98.9% | 94.9% | 106% | 103% | 104% | 99.2% | 105% | 114% | 112%
O=C(NC1CC1)c1ccc(-c2nc3ccc4[nH]ncc4c3c3c2CCCC3)cc1 | 53.3% | 44.7% | 41.7% | 28.9% | 41.7% | 71.2% | 18.9% | 26.3% | 42.1% | 23.6%
COc1ccc2cc(-c3nc(C)c(C(C)=O)c(-c4ccc(C)cc4)n3)ccc2c1 | 89.2% | 80.1% | 87.5% | 105% | 92.6% | 86.2% | 81.3% | 92.4% | 87.9% | 102%
COc1ccc(Nc2ncnc3c2sc2nc(C)cc(C)c23)cc1 | 111% | 103% | 102% | 107% | 97.9% | 130% | 99.9% | 96% | 93.9% | 111%
Oc1[nH]c2ccc(Cl)cc2c1/C=c1/ccc2c(c1)N=C(c1ccc(F)cc1)N=2 | 74.5% | 89.9% | 84.1% | 74.5% | 74.2% | 34.2% | 80.7% | 71.4% | 76% | 97.6%
COc1ccc2[nH]c(O)c(/C=c3/ccc4c(c3)N=C(c3ccc(C(F)(F)F)cc3)N=4)c2c1 | 82.4% | 96.9% | 76.1% | 100% | 53.5% | 71.9% | 89.6% | 66.4% | 37.3% | 102%
